Assay results as given in ChEMBL document CHEMBL1961873, “Compounds: GSK PKIS; Assays: Nanosyn kinase panel” (2012).

Key:
[1] = molecular target: T1, Inhibitor of nuclear factor kappa-B kinase subunit epsilon (Homo sapiens) (UniProt Q14164); details: at 1 µM;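 further: reported values are averaged percent inhibition figures against human IKKε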
T1 sequence (whole entry): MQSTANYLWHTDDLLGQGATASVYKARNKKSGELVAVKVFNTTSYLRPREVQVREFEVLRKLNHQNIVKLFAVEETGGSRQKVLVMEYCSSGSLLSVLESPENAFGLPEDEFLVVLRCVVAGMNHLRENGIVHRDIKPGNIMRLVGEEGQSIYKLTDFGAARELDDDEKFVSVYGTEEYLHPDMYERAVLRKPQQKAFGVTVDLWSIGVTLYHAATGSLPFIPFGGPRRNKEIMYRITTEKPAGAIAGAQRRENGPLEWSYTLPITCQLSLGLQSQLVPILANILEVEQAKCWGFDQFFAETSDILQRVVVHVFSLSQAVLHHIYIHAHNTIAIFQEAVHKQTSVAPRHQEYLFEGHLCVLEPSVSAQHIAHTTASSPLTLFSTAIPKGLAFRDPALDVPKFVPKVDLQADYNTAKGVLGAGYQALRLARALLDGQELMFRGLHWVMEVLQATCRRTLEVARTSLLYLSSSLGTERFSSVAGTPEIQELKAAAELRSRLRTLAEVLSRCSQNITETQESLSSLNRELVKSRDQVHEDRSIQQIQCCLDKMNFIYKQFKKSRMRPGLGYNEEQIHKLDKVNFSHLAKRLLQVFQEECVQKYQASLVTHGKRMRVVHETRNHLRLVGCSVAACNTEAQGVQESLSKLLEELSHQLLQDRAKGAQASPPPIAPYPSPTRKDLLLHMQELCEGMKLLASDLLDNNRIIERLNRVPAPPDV

[2] = molecular target: T2, Serine/threonine-protein kinase Nek1 (Homo sapiens) (UniProt Q96PY6); details: at 0.1 µM
T2 sequence (whole entry): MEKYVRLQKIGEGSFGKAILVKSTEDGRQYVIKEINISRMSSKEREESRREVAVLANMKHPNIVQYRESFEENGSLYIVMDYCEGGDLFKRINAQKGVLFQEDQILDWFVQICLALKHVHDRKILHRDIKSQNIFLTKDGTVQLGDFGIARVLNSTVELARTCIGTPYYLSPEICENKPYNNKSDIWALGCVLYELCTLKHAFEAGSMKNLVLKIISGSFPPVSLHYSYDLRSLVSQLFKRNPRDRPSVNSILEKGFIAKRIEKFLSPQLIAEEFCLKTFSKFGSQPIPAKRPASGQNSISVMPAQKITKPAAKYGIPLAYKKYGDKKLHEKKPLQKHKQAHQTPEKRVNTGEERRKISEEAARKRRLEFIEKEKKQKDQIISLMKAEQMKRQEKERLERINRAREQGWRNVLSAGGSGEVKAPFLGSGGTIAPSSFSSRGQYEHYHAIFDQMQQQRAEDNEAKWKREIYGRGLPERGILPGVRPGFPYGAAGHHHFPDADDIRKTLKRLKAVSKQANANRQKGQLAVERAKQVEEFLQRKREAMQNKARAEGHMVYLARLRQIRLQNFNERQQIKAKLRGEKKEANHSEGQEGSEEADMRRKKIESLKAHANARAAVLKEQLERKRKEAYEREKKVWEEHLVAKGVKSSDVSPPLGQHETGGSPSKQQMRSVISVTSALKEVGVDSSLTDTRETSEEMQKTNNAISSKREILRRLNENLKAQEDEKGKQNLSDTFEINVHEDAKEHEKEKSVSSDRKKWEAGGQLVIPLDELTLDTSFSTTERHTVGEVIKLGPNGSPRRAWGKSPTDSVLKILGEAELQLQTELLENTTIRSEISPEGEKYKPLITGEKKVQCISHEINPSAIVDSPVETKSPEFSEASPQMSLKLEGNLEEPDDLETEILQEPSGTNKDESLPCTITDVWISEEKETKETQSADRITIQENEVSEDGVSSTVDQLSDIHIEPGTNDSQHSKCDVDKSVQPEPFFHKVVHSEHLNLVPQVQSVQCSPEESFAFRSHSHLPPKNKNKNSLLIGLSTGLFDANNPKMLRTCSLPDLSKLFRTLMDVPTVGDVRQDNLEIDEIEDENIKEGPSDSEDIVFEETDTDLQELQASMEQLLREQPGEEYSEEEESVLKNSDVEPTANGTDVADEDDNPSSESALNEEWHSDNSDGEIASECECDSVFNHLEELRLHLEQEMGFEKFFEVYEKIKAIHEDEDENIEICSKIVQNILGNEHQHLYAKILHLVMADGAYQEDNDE

[3] = molecular target: T2, Serine/threonine-protein kinase Nek1 (Homo sapiens); details: at 1 µM
[4] = molecular target: T3, Serine/threonine-protein kinase Nek2 (Homo sapiens) (UniProt P51955); details: at 0.1 µM
T3 sequence (whole entry): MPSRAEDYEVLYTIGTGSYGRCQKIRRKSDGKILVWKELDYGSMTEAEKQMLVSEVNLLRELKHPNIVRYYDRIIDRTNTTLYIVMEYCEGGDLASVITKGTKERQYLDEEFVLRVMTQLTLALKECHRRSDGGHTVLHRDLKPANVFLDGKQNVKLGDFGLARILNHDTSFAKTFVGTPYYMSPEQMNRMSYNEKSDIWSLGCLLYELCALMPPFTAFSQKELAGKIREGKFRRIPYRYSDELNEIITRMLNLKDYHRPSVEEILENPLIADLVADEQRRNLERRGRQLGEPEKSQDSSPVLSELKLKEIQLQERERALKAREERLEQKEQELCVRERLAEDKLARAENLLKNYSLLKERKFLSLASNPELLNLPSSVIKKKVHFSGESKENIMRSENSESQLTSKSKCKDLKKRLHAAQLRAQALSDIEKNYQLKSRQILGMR

[5] = molecular target: T3, Serine/threonine-protein kinase Nek2 (Homo sapiens); details: at 1 µM
[6] = molecular target: Serine/threonine-protein kinase Nek6 (Homo sapiens) (UniProt Q9HC98); details: at 0.1 µM
Chain of Serine/threonine-protein kinase Nek6 (Homo sapiens) (Q9HC98 whole entry): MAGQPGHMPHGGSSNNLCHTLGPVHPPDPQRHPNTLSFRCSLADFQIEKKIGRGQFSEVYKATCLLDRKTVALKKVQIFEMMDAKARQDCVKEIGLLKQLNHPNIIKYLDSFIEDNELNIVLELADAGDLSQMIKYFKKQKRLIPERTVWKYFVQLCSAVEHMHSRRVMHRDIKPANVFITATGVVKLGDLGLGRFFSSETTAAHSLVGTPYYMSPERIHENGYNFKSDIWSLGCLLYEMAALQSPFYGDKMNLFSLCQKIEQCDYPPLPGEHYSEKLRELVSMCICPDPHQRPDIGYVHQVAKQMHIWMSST

[7] = molecular target: Serine/threonine-protein kinase Nek6 (Homo sapiens) (UniProt Q9HC98); details: at 1 µM
[8] = molecular target: Serine/threonine-protein kinase Nek7 (Homo sapiens) (UniProt Q8TDX7); details: at 0.1 µM
Chain of Serine/threonine-protein kinase Nek7 (Homo sapiens) (Q8TDX7 whole entry, looked up): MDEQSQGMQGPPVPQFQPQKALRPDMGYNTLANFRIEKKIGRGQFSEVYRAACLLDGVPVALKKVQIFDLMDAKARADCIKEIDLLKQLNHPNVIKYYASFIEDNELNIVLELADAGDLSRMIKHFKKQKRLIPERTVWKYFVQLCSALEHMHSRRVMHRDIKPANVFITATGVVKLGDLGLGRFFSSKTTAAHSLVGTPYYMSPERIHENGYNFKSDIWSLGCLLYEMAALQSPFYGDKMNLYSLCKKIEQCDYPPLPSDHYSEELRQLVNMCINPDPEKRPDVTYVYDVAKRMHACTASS

[9] = molecular target: Serine/threonine-protein kinase Nek7 (Homo sapiens) (UniProt Q8TDX7); details: at 1 µM
[10] = molecular target: T4, Serine/threonine-protein kinase Nek9 (Homo sapiens) (UniProt Q8TD19); details: at 0.1 µM
T4 sequence (whole entry): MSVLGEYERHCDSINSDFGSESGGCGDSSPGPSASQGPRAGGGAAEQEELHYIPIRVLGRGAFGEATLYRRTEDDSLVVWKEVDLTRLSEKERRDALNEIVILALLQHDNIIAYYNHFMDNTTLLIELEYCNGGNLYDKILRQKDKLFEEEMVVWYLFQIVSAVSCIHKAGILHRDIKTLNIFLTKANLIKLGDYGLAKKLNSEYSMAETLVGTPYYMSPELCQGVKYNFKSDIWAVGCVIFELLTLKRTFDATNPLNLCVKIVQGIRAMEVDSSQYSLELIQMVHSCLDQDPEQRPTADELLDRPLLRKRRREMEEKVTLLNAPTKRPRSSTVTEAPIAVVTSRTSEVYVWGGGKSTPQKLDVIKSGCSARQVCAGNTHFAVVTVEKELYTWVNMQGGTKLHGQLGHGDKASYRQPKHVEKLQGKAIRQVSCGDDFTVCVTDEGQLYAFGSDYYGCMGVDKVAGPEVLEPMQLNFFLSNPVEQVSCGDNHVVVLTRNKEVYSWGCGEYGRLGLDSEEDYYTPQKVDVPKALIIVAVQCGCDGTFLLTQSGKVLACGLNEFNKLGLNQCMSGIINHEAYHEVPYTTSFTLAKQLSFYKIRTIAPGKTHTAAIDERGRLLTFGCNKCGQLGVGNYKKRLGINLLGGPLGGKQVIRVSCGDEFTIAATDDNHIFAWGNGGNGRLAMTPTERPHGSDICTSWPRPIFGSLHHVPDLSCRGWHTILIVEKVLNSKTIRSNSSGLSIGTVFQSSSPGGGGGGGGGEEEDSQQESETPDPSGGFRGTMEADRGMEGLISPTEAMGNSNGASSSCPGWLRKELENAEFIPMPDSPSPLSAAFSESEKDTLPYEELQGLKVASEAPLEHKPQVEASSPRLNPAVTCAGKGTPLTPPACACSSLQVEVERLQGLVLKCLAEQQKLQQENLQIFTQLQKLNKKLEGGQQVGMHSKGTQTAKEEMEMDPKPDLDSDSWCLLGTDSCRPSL

[11] = molecular target: T4, Serine/threonine-protein kinase Nek9 (Homo sapiens); details: at 1 µM
[12] = molecular target: Serine/threonine-protein kinase PLK1 (Homo sapiens) (UniProt P53350); details: at 0.1 µM
Chain of Serine/threonine-protein kinase PLK1 (Homo sapiens) (P53350 whole entry): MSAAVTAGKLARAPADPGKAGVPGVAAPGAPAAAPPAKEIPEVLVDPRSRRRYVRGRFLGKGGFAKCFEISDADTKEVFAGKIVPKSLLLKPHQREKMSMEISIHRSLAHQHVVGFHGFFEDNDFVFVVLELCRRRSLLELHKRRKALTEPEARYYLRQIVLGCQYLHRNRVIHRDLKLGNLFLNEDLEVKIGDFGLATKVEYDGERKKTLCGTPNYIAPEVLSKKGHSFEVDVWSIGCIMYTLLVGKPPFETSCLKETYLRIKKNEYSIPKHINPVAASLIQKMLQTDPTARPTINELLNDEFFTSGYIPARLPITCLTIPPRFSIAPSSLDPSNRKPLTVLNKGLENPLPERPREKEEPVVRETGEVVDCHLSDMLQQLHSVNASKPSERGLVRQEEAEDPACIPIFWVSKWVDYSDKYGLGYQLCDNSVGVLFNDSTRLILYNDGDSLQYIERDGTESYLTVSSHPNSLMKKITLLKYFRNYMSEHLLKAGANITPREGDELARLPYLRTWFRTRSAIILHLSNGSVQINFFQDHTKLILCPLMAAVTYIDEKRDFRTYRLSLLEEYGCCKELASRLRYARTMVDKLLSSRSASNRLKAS

[13] = molecular target: Serine/threonine-protein kinase PLK1 (Homo sapiens) (UniProt P53350); details: at 1 µM
[14] = molecular target: T5, Dual specificity protein kinase TTK (Homo sapiens) (UniProt P33981); details: at 0.1 µM
T5 sequence (whole entry): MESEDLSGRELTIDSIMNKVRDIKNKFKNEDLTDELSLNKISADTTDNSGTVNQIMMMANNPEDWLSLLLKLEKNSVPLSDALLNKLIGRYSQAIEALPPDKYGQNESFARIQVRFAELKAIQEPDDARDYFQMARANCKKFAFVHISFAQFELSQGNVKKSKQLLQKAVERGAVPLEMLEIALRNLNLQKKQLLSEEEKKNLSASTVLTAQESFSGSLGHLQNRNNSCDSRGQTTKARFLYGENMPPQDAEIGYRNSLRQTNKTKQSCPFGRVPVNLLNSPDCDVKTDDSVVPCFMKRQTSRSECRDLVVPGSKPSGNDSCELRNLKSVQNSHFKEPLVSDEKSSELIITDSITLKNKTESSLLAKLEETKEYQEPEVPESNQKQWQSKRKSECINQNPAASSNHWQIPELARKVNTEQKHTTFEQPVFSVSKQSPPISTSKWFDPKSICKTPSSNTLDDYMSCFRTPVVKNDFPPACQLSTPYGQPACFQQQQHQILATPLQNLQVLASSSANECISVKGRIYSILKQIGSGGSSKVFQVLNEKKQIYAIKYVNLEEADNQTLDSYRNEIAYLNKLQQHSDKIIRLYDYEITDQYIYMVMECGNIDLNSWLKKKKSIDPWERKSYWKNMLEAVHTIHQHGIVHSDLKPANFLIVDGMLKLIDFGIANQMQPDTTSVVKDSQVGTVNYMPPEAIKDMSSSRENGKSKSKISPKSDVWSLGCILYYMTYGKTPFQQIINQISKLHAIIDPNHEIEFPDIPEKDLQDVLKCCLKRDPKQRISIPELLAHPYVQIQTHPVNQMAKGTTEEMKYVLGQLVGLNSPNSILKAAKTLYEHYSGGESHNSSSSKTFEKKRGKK

[15] = system: T6, Receptor-type tyrosine-protein kinase FLT3 (Homo sapiens), P36888 [D835Y]; details: at 1 µM
T6 sequence (whole entry): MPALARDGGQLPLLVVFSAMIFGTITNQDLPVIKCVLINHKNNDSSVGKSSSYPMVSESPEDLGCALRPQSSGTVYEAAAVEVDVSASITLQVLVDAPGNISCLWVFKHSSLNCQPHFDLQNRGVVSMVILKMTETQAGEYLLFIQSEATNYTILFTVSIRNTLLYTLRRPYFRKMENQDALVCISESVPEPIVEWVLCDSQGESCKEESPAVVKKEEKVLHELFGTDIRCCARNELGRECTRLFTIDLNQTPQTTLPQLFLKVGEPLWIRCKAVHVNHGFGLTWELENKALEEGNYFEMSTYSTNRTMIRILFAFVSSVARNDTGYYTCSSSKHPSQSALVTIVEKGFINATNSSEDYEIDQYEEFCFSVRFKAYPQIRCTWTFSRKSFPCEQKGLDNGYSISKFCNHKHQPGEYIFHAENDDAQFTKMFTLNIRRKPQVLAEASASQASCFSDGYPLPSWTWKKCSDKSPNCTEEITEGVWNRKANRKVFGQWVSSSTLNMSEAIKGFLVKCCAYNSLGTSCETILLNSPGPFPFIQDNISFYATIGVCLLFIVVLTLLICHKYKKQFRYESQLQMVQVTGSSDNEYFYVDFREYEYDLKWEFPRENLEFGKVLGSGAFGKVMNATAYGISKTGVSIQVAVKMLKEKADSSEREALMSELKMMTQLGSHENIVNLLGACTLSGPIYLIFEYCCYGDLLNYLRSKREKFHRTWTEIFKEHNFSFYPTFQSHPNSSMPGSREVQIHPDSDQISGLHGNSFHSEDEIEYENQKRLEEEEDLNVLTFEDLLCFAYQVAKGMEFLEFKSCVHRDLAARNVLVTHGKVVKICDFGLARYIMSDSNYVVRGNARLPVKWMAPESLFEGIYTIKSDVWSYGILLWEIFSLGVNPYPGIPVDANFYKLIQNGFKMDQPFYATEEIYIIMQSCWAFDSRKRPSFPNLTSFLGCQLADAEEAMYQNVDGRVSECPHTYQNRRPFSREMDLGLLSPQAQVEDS

[16] = molecular target: Vascular endothelial growth factor receptor 3 (Homo sapiens) (UniProt P35916); details: at 0.1 µM
Chain of Vascular endothelial growth factor receptor 3 (Homo sapiens) (P35916 whole entry): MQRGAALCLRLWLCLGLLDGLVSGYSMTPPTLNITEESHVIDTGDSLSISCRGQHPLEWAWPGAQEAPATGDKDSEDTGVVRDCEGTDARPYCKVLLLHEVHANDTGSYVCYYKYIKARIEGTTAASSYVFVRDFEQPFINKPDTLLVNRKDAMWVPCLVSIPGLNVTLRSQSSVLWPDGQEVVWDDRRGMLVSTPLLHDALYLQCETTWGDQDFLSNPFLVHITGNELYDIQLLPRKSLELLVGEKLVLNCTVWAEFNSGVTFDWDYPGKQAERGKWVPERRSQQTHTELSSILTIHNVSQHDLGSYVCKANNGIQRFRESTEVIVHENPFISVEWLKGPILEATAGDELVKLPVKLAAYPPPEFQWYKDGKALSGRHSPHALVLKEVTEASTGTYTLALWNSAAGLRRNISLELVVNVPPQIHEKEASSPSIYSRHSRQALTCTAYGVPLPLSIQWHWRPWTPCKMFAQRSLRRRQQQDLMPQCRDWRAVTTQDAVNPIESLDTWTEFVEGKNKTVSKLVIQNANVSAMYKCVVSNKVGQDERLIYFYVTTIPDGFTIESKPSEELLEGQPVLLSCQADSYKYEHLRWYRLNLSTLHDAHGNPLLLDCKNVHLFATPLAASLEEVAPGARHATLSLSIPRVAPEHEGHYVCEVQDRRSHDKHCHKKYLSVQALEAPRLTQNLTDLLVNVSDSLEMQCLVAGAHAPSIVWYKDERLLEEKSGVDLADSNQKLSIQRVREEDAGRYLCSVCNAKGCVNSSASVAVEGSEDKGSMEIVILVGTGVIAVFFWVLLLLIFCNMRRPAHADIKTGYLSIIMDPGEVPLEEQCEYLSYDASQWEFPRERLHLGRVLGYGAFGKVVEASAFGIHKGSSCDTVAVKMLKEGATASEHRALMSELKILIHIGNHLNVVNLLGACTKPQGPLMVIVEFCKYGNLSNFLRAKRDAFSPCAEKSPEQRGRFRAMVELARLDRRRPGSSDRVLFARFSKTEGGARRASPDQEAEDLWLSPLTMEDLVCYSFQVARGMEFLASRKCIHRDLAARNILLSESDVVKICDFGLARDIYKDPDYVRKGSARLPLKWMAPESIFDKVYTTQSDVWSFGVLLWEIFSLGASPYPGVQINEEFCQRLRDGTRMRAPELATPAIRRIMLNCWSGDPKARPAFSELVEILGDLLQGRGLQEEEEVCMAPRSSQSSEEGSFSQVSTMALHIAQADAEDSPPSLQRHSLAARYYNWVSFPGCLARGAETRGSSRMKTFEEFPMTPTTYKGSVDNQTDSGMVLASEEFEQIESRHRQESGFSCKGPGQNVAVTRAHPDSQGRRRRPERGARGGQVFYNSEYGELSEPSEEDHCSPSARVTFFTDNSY

[17] = molecular target: Vascular endothelial growth factor receptor 3 (Homo sapiens) (UniProt P35916); details: at 1 µM
[18] = molecular target: Macrophage colony-stimulating factor 1 receptor (Homo sapiens) (UniProt P07333); details: at 0.1 µM
Chain of Macrophage colony-stimulating factor 1 receptor (Homo sapiens) (P07333 whole entry): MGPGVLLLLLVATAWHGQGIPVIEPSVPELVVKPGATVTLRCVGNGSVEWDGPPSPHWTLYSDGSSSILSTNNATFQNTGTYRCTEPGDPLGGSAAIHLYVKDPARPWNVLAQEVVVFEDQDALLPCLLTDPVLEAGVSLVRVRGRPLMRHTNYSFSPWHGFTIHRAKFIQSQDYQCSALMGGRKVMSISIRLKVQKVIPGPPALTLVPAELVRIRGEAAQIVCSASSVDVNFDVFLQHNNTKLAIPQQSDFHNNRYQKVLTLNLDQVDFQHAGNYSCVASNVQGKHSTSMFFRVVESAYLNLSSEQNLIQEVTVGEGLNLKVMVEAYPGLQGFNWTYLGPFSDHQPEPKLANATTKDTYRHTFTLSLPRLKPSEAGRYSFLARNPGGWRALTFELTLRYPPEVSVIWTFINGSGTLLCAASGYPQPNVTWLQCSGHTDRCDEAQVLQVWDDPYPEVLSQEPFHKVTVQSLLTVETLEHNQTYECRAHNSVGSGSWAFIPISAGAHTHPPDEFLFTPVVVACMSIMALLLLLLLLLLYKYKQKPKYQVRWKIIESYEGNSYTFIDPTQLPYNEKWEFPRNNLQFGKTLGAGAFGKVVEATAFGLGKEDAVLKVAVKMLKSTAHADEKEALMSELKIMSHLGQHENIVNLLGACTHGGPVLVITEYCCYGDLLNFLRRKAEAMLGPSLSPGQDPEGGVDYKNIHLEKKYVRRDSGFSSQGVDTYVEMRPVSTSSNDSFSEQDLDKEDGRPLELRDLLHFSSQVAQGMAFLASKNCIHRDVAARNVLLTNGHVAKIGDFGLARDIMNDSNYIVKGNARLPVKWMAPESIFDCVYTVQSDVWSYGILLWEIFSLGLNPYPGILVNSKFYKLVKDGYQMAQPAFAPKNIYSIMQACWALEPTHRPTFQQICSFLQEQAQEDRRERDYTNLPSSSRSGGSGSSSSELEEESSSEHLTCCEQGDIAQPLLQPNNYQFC

[19] = molecular target: Macrophage colony-stimulating factor 1 receptor (Homo sapiens) (UniProt P07333); details: at 1 µM
[20] = molecular target: Tyrosine-protein kinase Fyn (Homo sapiens) (UniProt P06241); details: at 0.1 µM
Chain of Tyrosine-protein kinase Fyn (Homo sapiens) (P06241 2-537 limits assumed): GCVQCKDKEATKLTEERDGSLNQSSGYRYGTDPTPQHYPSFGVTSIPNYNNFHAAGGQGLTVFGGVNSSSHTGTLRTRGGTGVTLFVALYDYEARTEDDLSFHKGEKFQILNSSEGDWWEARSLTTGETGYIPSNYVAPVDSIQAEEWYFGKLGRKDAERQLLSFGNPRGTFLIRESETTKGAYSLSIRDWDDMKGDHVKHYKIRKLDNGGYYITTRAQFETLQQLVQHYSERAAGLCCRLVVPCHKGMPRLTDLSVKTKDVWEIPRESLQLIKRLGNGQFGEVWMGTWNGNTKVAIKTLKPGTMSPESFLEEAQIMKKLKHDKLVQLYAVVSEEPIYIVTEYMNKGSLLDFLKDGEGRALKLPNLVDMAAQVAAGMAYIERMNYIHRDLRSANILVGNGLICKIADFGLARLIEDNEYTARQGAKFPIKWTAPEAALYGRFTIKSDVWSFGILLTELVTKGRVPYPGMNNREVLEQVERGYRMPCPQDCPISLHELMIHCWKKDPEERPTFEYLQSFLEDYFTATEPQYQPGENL

## COC(=O)Nc1nc2ccc(Oc3ccc(NC(=O)Nc4cccc(Cl)c4)cc3)cc2[nH]1
[1]
  inhibition: 1.25%
[2]
  inhibition: 0.97%
[3]
  inhibition: 0.11%
[4]
  inhibition: 0.46%
[5]
  inhibition: 0.04%
[6]
  inhibition: 2.21%
[7]
  inhibition: -0.77%
[8]
  inhibition: 1.46%
[9]
  inhibition: 1.97%
[10]
  inhibition: 5.35%
[11]
  inhibition: 2.84%
[12]
  inhibition: -0.55%
[13]
  inhibition: 0.69%
[14]
  inhibition: 2.99%
[15]
  inhibition: 1.8%
[16]
  inhibition: 4.07%
[17]
  inhibition: 9.34%
[18]
  inhibition: 16.5%
[19]
  inhibition: 45.2%
[20]
  inhibition: 0.86%
